Results reported in PubChem BioAssay AID1159580 (chemical genetic matrix, 2015).
Values joined by “and” are separate entries in the source; they are usually repeats but may differ in a detail not shown here. Equal entries are not always repeated. The whole screen tested about 5,500 compounds, of which about 2,000 (36%) were called active. Roughly 18% stayed inconclusive and do not appear here. Rule as the data show it: active = normalized growth mostly below about 0.91 (no sharp cut-off); inconclusive = no clear call, values can overlap the other calls; inactive = mostly above about 0.92. The list shows a part of the results.

Test: chemical genetic growth profiling, strain panel (AID 1159580);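 also: tested at 20 µM; growth read once vehicle control cultures reached saturation at 30 °C; 1 = growth at the plate median or of vehicle wells; lower values mean less growth of the strain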
Conditions: S. cerevisiae deletion strains, growth OD

Measured: normalized growth

O=c1c(O)c(-c2ccc(O)cc2O)oc2cc(O)cc(O)c12
active: locus YDR069C, strain doa4, hits give low values 0.857
inactive: locus YAL013W, strain DEP1, hits give low values 1 | locus YAL021C, strain ccr4, hits give low values 0.949 | locus YAL026C, strain drs2, hits give low values 0.973 | locus YAL030W, strain snc1, hits give low values 0.99 | locus YAL040C, strain CLN3, hits give low values 1.01 | locus YBL061C, strain skt5, hits give low values 0.963 | locus YBR009C, strain hhf1, hits give low values 1 | locus YBR021W, strain FUR4, hits give low values 1.01 | locus YBR023C, strain chs3, hits give low values 1.01 | locus YBR171W, strain sec66, hits give low values 0.983 | locus YBR229C, strain ROT2, hits give low values 0.988 | locus YBR231C, strain swc5, hits give low values 0.965 | locus YBR279W, strain paf1, hits give low values 0.995 | locus YCL011C, strain gbp2, hits give low values 1 | locus YCL016C, strain dcc1, hits give low values 0.988 | locus YCL029C, strain bik1, hits give low values 1.01 | locus YCL061C, strain MRC1 (second series), hits give low values 0.986 | locus YCL061C, strain MRC1, hits give low values 0.976 | locus YCL069W, strain vba3, hits give low values 0.997 | locus YCR088W, strain abp1, hits give low values 0.991 | locus YDL005C, strain med2, hits give low values 1.01 | locus YDL035C, strain GPR1, hits give low values 0.973 | locus YDL040C, strain nat1, hits give low values 1 | locus YDL074C, strain BRE1, hits give low values 1 | locus YDL101C, strain DUN1, hits give low values 1 | locus YDL185W, strain tfp1, hits give low values 0.976 | locus YDL192W, strain arf1, hits give low values 0.974 | locus YDR001C, strain nth1, hits give low values 0.999 | locus YDR101C, strain arx1, hits give low values 1 | locus YDR137W, strain rgp1, hits give low values 1 | locus YDR150W, strain NUM1, hits give low values 0.986 | locus YDR159W, strain sac3, hits give low values 0.985 | locus YDR162C, strain NBP2, hits give low values 0.971 | locus YDR195W, strain ref2 0.964 | locus YDR297W, strain sur2, hits give low values 0.978 | locus YDR318W, strain mcm21, hits give low values 1.01 | locus YDR334W, strain swr1, hits give low values 0.956 | locus YDR335W, strain msn5, hits give low values 0.98 | locus YDR363W, strain ESC2, hits give low values 0.995 | locus YDR388W, hits give low values 0.991 | locus YDR392W, strain spt3, hits give low values 0.99 | locus YDR502C, strain sam2, hits give low values 1.02 | locus YEL003W, strain gim4, hits give low values 0.976 | locus YEL037C, strain rad23, hits give low values 0.989 | locus YEL061C, strain CIN8 (second series), hits give low values 0.992 | locus YEL061C, strain CIN8, hits give low values 0.995 | locus YER002W, strain NOP16, hits give low values 1.03 | locus YER015W, strain faa2, hits give low values 0.984 | locus YER016W, strain bim1, hits give low values 1 | locus YER110C, hits give low values 1.02 | locus YER111C, strain swi4, hits give low values 0.954 | locus YER155C, strain BEM2 (second series), hits give low values 0.977 | locus YER155C, strain BEM2, hits give low values 1.01 | locus YER167W, strain BCK2, hits give low values 0.996 | locus YFR010W, strain ubp6, hits give low values 0.916 | locus YGL078C, strain dbp3, hits give low values 1.01 | locus YGL086W, strain mad1, hits give low values 1.06 | locus YGL167C, strain pmr1, hits give low values 0.98 | locus YGL173C, strain kem1, hits give low values 0.947 | locus YGL227W, strain vid30, hits give low values 1.01 | locus YGL240W, strain doc1, hits give low values 1 | locus YGL248W, strain PDE1, hits give low values 0.966 | locus YGL253W, strain hxk2, hits give low values 0.994 | locus YGR078C, strain PAC10, hits give low values 0.97 and 1.01 | locus YGR135W, strain pre9, hits give low values 0.991 | locus YHR013C, strain ard1, hits give low values 0.962 | locus YHR027C, strain rpn1, hits give low values 0.973 | locus YHR030C, strain SLT2, hits give low values 0.993 and 0.957 | locus YHR079C, strain IRE1 (second series), hits give low values 1.02 | locus YHR079C, strain IRE1, hits give low values 0.968 | locus YHR094C, strain hxt1, hits give low values 1.02 | locus YHR129C, strain ARP1, hits give low values 0.973 | locus YHR142W, strain chs7, hits give low values 0.945 | locus YHR200W, strain rpn10, hits give low values 0.994 | locus YIL066C, strain RNR3, hits give low values 0.943 | locus YIL073C, strain SPO22, hits give low values 1.08 | locus YIL125W, strain kgd1, hits give low values 0.999 | locus YIR030C, strain dcg1, hits give low values 1.02 | locus YJL092W, strain hpr5, hits give low values 0.996 | locus YJL095W, strain BCK1 (second series), hits give low values 0.964 | locus YJL095W, strain BCK1, hits give low values 0.986 and 0.988 | locus YJL115W, strain asf1, hits give low values 0.994 | locus YJL129C, strain trk1, hits give low values 1.02 | locus YJL134W, strain LCB3, hits give low values 1.02 | locus YJL154C, strain vps35, hits give low values 1.02 | locus YJL164C, strain tpk1, hits give low values 0.975 | locus YJL166W, strain qcr8, hits give low values 0.984 | locus YJL168C, strain set2, hits give low values 1 | locus YJL187C, strain SWE1 (second series), hits give low values 0.966 | locus YJR043C, strain POL32, hits give low values 0.956 | locus YJR066W, strain TOR1, hits give low values 0.935 | locus YJR075W, strain HOC1, hits give low values 1.01 | locus YKL009W, strain mrt4, hits give low values 1.01 | locus YKL068W, hits give low values 1.01 | locus YKL085W, strain MDH1 (second series), hits give low values 0.999 | locus YKL085W, strain MDH1, hits give low values 0.999 | locus YKL160W, strain elf1, hits give low values 0.989 | locus YKL190W, strain CNB1, hits give low values 1 | locus YKR001C, strain vps1, hits give low values 1.01 | locus YKR026C, strain gcn3, hits give low values 0.975 | locus YKR091W, strain srl3, hits give low values 0.996 | locus YLL001W, strain dnm1, hits give low values 0.983 | locus YLL026W, hits give low values 1 | locus YLL041C, strain sdh2, hits give low values 0.999 | locus YLR027C, strain aat2, hits give low values 1.01 | locus YLR039C, strain RIC1, hits give low values 1.04 | locus YLR058C, strain SHM2, hits give low values 0.984 | locus YLR102C, strain apc9, hits give low values 1.01 | locus YLR113W, strain HOG1, hits give low values 1 | locus YLR221C, strain rsa3, hits give low values 0.963 | locus YLR258W, strain gsy2, hits give low values 0.985 | locus YLR262C, strain YPT6 (second series), hits give low values 0.966 | locus YLR262C, strain YPT6, hits give low values 1.06 | locus YLR268W, strain sec22, hits give low values 1.03 | locus YLR320W, strain mms22, hits give low values 0.959 | locus YLR330W, strain CHS5, hits give low values 1.01 | locus YLR342W, strain FKS1 (second series), hits give low values 0.965 | locus YLR342W, strain FKS1, hits give low values 0.974 | locus YLR357W, strain rsc2, hits give low values 0.924 | locus YLR370C, strain arc18, hits give low values 0.988 | locus YLR371W, strain rom2, hits give low values 0.995 | locus YLR384C, strain iki3, hits give low values 1 | locus YLR418C, strain cdc73, hits give low values 1.05 | locus YML016C, strain PPZ1, hits give low values 0.972 | locus YML032C, strain rad52, hits give low values 1 | locus YML120C, strain ndi1, hits give low values 0.994 | locus YML124C, strain tub3, hits give low values 1.02 | locus YMR058W, strain fet3, hits give low values 0.932 | locus YMR078C, strain ctf18, hits give low values 1.03 | locus YMR125W, strain sto1, hits give low values 1 | locus YMR129W, hits give low values 1.01 | locus YMR205C, strain PFK2, hits give low values 0.98 | locus YMR223W, strain ubp8, hits give low values 0.986 | locus YMR231W, strain pep5, hits give low values 0.991 | locus YMR263W, strain SAP30, hits give low values 0.996 and 1.01 | locus YMR307W, strain GAS1, hits give low values 0.942 | locus YNL067W, strain RPL9B, hits give low values 1 | locus YNL071W, strain lat1, hits give low values 1 | locus YNL128W, strain TEP1, hits give low values 1 | locus YNL175C, strain NOP13, hits give low values 1.01 | locus YNL183C, strain NPR1, hits give low values 0.961 | locus YNL197C, strain WHI3, hits give low values 1.01 | locus YNL209W, strain ssb2, hits give low values 0.991 | locus YNL224C, strain SQS1, hits give low values 1.03 | locus YNL233W, strain BNI4, hits give low values 0.988 | locus YNL248C, strain rpa49, hits give low values 0.976 | locus YNL250W, strain rad50, hits give low values 1.01 | locus YNL271C, strain bni1, hits give low values 0.993 | locus YNL298W, strain CLA4, hits give low values 1 | locus YNL307C, strain MCK1, hits give low values 1.02 | locus YNL322C, strain KRE1 (second series), hits give low values 0.987 | locus YNL322C, strain KRE1, hits give low values 1 | locus YNR049C, strain mso1, hits give low values 1 | locus YNR052C, strain pop2, hits give low values 0.992 | locus YOL006C, strain TOP1, hits give low values 1.01 | locus YOL012C, strain htz1 0.825 | locus YOL147C, strain pex11, hits give low values 1.02 | locus YOR001W, strain rrp6, hits give low values 0.996 | locus YOR061W, strain CKA2, hits give low values 0.97 | locus YOR069W, strain VPS5, hits give low values 0.992 | locus YOR070C, strain gyp1, hits give low values 0.989 | locus YOR080W, strain dia2, hits give low values 0.994 | locus YOR083W, strain WHI5 (second series), hits give low values 1.01 | locus YOR083W, strain WHI5, hits give low values 0.974 | locus YOR106W, strain vam3, hits give low values 0.931 | locus YOR136W, strain idh2, hits give low values 1.02 | locus YOR144C, strain elg1, hits give low values 1.02 | locus YOR184W, strain ser1, hits give low values 1.01 | locus YOR231W, strain MKK1, hits give low values 0.988 | locus YOR265W, strain rbl2, hits give low values 0.991 | locus YOR270C, strain vph1, hits give low values 0.872 | locus YOR290C, strain snf2, hits give low values 0.976 | locus YOR316C, strain cot1, hits give low values 1.01 | locus YPL051W, strain arl3, hits give low values 0.952 | locus YPL055C, strain LGE1, hits give low values 1 | locus YPL078C, strain atp4, hits give low values 0.994 | locus YPL106C, strain sse1, hits give low values 0.916 | locus YPL240C, strain hsp82, hits give low values 0.997 | locus YPL241C, strain CIN2, hits give low values 1 | locus YPL256C, strain CLN2, hits give low values 0.974 | locus YPR119W, strain clb2, hits give low values 1.02 | locus YPR141C, strain kar3, hits give low values 1.01 | locus YPR163C, strain tif3, hits give low values 1.02 | locus YPR167C, strain met16, hits give low values 0.995 | strain wtn01, hits give low values 1.02
